Screens from PubChem.
Only some compounds are listed: those with a hit (about 1.6% of all), similar ones and a draw of the others.
INS promoter inh: inhibitors of insulin promoter-driven GFP, primary screen, imaging, TRM-6 cells (human fetal islet line), eGFP reporter, cell count. inhibition, % at 2 µM. reporter expression induced with tamoxifen. 130,000 tested, 0.9% active;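 active means inhibition above the mean plus 3 SD, with well images judged a real hit on visual review, cut at about 60% in these data, passing the limit was not always enough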
E-sel TNF inh: E-selectin induction blockers in HUVEC – imaging, immunofluorescence, high content, primary screen | 120,000 tested, 0.71% active | HUVEC TNFa-induced E-selectin immunofluorescence | inhibition, % at 2 µM | AID 1246, 2008;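 active means inhibition above the batch mean plus 3 SD, and confirmed as a hit on visual image review, cut at about 43% in these data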;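 further: 0% = TNF-stimulated DMSO wells and 100% = unstimulated control wells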
VCAM1 TNFa inh: inhibitors of TNFa-induced VCAM1 expression, primary screen, imaging, HUVEC, TNFa stimulus, immunofluorescence. HUVEC TNFa-induced VCAM-1 immunofluorescence, high-content imaging. inhibition, % at 2 µM. 95,000 tested, 0.48% active. AID 802, 2007;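 active means inhibition above the batch mean plus 3 SD, with images confirmed as a hit by eye, cut at about 37% in these data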;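 further: 0% = TNF-stimulated DMSO wells and 100% = unstimulated control wells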
Phagocyt inh: inhibitors of macrophage phagocytosis, primary screen, imaging, J774A.1 cells, IgG beads; 110,000 tested, 0.07% active; J774A.1 macrophage IgG-bead phagocytosis; inhibition, % at 5 µM;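 active means inhibition above the mean of the plate negative controls plus 5 SD, cut at about 13% in these data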;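 further: phagocytic index as fraction of beads internalized from green versus red external bead signal; plate controls were DMSO negative control for no effect and cytochalasin-D positive control for full effect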
cytoskel mod: modifiers of F-actin cytoskeleton organization, primary screen, imaging, HUVEC, phalloidin staining, high-content imaging; 91,000 tested, 0.18% active; inhibition, % at 2 µM; HUVEC TNFa F-actin phalloidin imaging;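 active means inhibition above the batch mean plus 3 SD and confirmed as a hit by visual image inspection, cut at about 30% in these data, passing the limit was not always enough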
TNFa cytotox: cytotoxicity in TNFa-stimulated HUVEC, primary screen, cytotoxicity control for VCAM1 expression modulator project, imaging, Hoechst nuclei count; cell count reduction, % at 2 µM; HUVEC TNFalpha-stimulated, Hoechst cell count; 93,000 tested, 0.17% active; AID 848, 2007;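 active means cell count reduction exceeding the screen mean by over 5 SD, scaled to untreated wells per plate, cut at about 78% in these data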;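 further: cells counted after 24 h of TNF alpha exposure following the 1 h pretreatment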
Numbers without * were called inactive.

`Oc1ccc(Nc2nc3ccccc3nc2Nc2ccc(O)cc2)cc1` gave INS promoter inh -257, E-sel TNF inh 46, VCAM1 TNFa inh 94*, Phagocyt inh 0 and cytoskel mod inconclusive.
`CCOC(=O)c1ccc(NC(=O)Cn2nnc(-c3ccc(F)cc3)n2)cc1` gave INS promoter inh -3, E-sel TNF inh -16 and Phagocyt inh 1.
`COc1ccc(-n2c(SCCC(=O)O)nnc2-c2ccncc2)cc1` gave INS promoter inh 81*, E-sel TNF inh -9, VCAM1 TNFa inh 17, Phagocyt inh -1, cytoskel mod 13 and TNFa cytotox -3.
`CC(Sc1nnc(-c2ccc(O)cc2)o1)C(=O)Nc1cccc2ccccc12` (centres undefined) gave INS promoter inh 77*, E-sel TNF inh 11, VCAM1 TNFa inh 14, Phagocyt inh -2, cytoskel mod 10 and TNFa cytotox 63.
O=C(COC(=O)CCC1CCCC1)Nc1ccc(Cl)cc1F was read as E-sel TNF inh 36 and Phagocyt inh -2.
`CCSc1nc2ccccc2n1C(=O)/C=C/c1ccc(OC)c(OC)c1` gave INS promoter inh 50, E-sel TNF inh 100* and Phagocyt inh -3.
CCOc1ccc(CN(C)CC(=O)Nc2ccc(N3CCOCC3)cc2)cc1OC was read as INS promoter inh -53 and Phagocyt inh -13.
`O=C(N/N=C/c1ccc(C(F)(F)F)cc1)c1ccc(O)cc1` gave E-sel TNF inh 78*.
`CCN(CC)S(=O)(=O)c1ccc2c(c1)nc(CCC(=O)Nc1ccc3c(c1)OCO3)n2CC` gave INS promoter inh 23, E-sel TNF inh 0 and Phagocyt inh -2.
COc1ccc(NC(=O)CSc2nnc(NC(=O)c3ccccc3C(=O)O)s2)cc1 was read as INS promoter inh -14.
`CCCn1c(N)c(C(=O)CSc2nc(C)cs2)c(=O)[nH]c1=O` gave INS promoter inh 77*, E-sel TNF inh 1, VCAM1 TNFa inh 27, Phagocyt inh 1, cytoskel mod 9 and TNFa cytotox -12.
Screening CCCCc1nc2ccccc2[nH]1 returned INS promoter inh 89* and E-sel TNF inh -13.
N#Cc1ccsc1NC(=O)COC(=O)c1ccc2ccccc2c1 was read as INS promoter inh 11, E-sel TNF inh 97* and Phagocyt inh 2.
Screening COc1cc(OC)c(NC(=O)c2ccco2)cc1Cl returned INS promoter inh -22, E-sel TNF inh 100*, VCAM1 TNFa inh 4, Phagocyt inh -1, cytoskel mod -30 and TNFa cytotox -1.
`Cc1[nH]c2ccc(Br)cc2c(=O)c1CN1CCOCC1` gave E-sel TNF inh -23, VCAM1 TNFa inh 0, Phagocyt inh 1, cytoskel mod -19 and TNFa cytotox -7.
Screening Cn1c(/C(C#N)=C/Nc2ccccn2)nc2ccccc21 returned INS promoter inh 11, E-sel TNF inh -2, VCAM1 TNFa inh 0, Phagocyt inh 0, cytoskel mod 27 and TNFa cytotox -23.
For O=S1(=O)CCC(NC(=S)N2CCCCCC2)C1 (centres undefined) the results were E-sel TNF inh 70* and Phagocyt inh 2.
Cc1ccc2nc(/N=C(\N)NC(=O)N3c4ccccc4Sc4ccccc43)nc(C)c2c1 was read as INS promoter inh 8 and Phagocyt inh -3.
For Cc1nc2ccccn2c1C(=O)N=Nc1c(O)n(CCC(C)C)c2ccccc12 the results were Phagocyt inh -7.
`Cc1cc(C)cc(-n2nnnc2SCC(=O)Nc2nc(-c3ccc(F)cc3)cs2)c1` gave INS promoter inh 32, E-sel TNF inh 23, VCAM1 TNFa inh 19, cytoskel mod -7 and TNFa cytotox 4.
Screening O=C(c1ccc(COCC(F)(F)F)o1)N1CCCCCC1 returned INS promoter inh 39, E-sel TNF inh 74*, VCAM1 TNFa inh -14, cytoskel mod 5 and TNFa cytotox -22.
